This passage reports Potency results from PubChem BioAssay (NCATS).

The nature of test [1]: qHTS for Inhibitors of Plasmodium falciparum (HB3) proliferation (AID 504318). Also: nearly all actives have a fitted effect of over 60% in size. Also: potency is read from the fitted curve at half-maximal effect. The procedure, abridged:
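Erythrocytes infected with P. falciparum line (0.3% parasitemia, 2.5% hematocrit final) incubated with compounds 72 h at 37 °C, 5% CO2; SYBR Green lysis buffer added, fluorescence read next day. Normalized to 0.29 uM artemisinin and DMSO.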

Test [2] addresses Luciferin 4-monooxygenase (Photinus pyralis) (UniProt P08659). Description: Biochemical firefly luciferase enzyme assay for NPC (AID 624030).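 Also: purified P. pyralis luciferase at 10 nM with luciferin and ATP substrate; nearly all actives have a fitted effect of over 70% in size.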 The method in brief: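 Counter-screen for direct inhibition of the luciferase enzyme by approved-drug library compounds, run at 10 nM enzyme in 50 mM Tris acetate (final). Luminescence was read within 5 min of enzyme-buffer addition and normalized to PTC124 versus DMSO (0%).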

Test [3] can be described thus: S16 Schwann cell viability assay (CellTiter-Glo assay) (AID 624031).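 Also: cellular ATP luminescence as a viability measure; nearly all actives have a fitted effect of over 70% in size.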 The procedure, abridged: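 Native S16 rat Schwann cells in DMEM/10% FBS without phenol red were incubated overnight, then exposed to compounds for 24 h at 37 °C/5% CO2. Viability was read as ATP luminescence (CellTiter-Glo), normalized to no-cell wells and DMSO (0%).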
A further test relates to CP215. Description: qHTS profiling for inhibitors of Plasmodium falciparum proliferation (AID 504749). Also: nearly all actives have a fitted effect of over 60% in size. Conditions: P. falciparum in erythrocytes, SYBR Green DNA, 72 h; series mostly up to 28.7 µM. The procedure, abridged:
(§1)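 P. falciparum-infected erythrocytes (0.3% parasitemia, 2.5% hematocrit final) were exposed to compounds for 72 h at 37 C in 5% CO2, then lysed with SYBR Green buffer overnight at room temperature; parasite DNA fluorescence was normalized to artemisinin and DMSO controls.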

The next test deals with CP256. The test is described as above. The note with it: P. falciparum in erythrocytes, SYBR Green DNA, 72 h; series mostly up to 28.7 µM. The method in brief:
as §1

The subject of the next test is CP260. Described as above. The note with it: P. falciparum in erythrocytes, SYBR Green DNA, 72 h; series mostly up to 28.7 µM. The procedure, abridged:
as §1

In a further test the test system is DIV14. The description is as above. The note with it: P. falciparum in erythrocytes, SYBR Green DNA, 72 h; series mostly up to 28.7 µM. The method in brief:
as §1

The test system of another test is DIV17. Described as above. Conditions: P. falciparum in erythrocytes, SYBR Green DNA, 72 h; series mostly up to 28.7 µM. The procedure, abridged:
as §1

Another test deals with GB4. The description is as above. Conditions: P. falciparum in erythrocytes, SYBR Green DNA, 72 h; series mostly up to 28.7 µM. The method in brief:
as §1

Another test relates to ICS. The description is as above. Conditions: P. falciparum in erythrocytes, SYBR Green DNA, 72 h; series mostly up to 28.7 µM. The method in brief:
as §1

The test system of the next test is W2. The description is as above. The note with it: P. falciparum in erythrocytes, SYBR Green DNA, 72 h; series mostly up to 28.7 µM. The procedure, abridged:
as §1

Test [4] deals with Cytochrome P450 2D6 (Homo sapiens) (UniProt P10635). The experiment in a line: qHTS Assay for Inhibitors and Substrates of Cytochrome P450 2D6 (AID 891).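 Also: luciferin methyl ether substrate demethylated by CYP2D6 with NADPH regeneration; nearly all actives have a fitted effect of over 60% in size.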 The method in brief:
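Human CYP2D6 (5 nM) with 30 uM Luciferin-ME EGE (at Km) in 100 mM KPO4, compound preincubated 10 min, then NADPH regeneration system for 60 min at room temperature. Luciferin read by luminescence; normalized to 1.43 uM quinidine.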

Test [5] deals with Cytochrome P450 2C19 (Homo sapiens) (UniProt P33261). The experiment in a line: qHTS Assay for Inhibitors and Substrates of Cytochrome P450 2C19 (AID 899). Also: nearly all actives have a fitted effect of over 60% in size. The method in brief:
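In 50mM KPO4, the reaction held 5nM enzyme and KM-level (10uM) Luciferin-H EGE; it ran 60 min at 37C after NADPH regeneration and a 10 min compound preincubation. Luminescence values were scaled to 57uM ketoconazole as complete inhibition.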

Records with an inconclusive call do not appear. Active and inactive are the calls of the source. Calls follow the shape of the dose curve; as a rule, active = well fitted curve in the direction sought with a large enough effect; inconclusive = small, poorly fitted or top-dose-only effect, or another doubt; inactive = no such curve, though single readings can be large; an effect the other way counts as inactive or inconclusive.

Sequence of Cytochrome P450 2C19 (Homo sapiens) (P33261 whole entry, looked up): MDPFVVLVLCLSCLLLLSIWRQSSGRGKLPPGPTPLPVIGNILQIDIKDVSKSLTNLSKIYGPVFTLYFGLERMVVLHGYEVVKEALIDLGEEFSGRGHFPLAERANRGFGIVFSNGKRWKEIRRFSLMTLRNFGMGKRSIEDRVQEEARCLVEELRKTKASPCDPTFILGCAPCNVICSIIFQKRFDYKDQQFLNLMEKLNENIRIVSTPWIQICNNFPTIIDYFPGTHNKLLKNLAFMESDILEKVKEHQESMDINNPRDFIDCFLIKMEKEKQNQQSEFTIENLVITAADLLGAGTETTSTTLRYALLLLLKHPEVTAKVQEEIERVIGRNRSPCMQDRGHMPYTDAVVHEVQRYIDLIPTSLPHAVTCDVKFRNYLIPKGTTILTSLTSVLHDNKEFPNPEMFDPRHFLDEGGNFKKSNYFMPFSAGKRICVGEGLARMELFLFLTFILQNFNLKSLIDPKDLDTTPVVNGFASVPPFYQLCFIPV
Sequence of Cytochrome P450 2D6 (Homo sapiens) (P10635 whole entry, looked up): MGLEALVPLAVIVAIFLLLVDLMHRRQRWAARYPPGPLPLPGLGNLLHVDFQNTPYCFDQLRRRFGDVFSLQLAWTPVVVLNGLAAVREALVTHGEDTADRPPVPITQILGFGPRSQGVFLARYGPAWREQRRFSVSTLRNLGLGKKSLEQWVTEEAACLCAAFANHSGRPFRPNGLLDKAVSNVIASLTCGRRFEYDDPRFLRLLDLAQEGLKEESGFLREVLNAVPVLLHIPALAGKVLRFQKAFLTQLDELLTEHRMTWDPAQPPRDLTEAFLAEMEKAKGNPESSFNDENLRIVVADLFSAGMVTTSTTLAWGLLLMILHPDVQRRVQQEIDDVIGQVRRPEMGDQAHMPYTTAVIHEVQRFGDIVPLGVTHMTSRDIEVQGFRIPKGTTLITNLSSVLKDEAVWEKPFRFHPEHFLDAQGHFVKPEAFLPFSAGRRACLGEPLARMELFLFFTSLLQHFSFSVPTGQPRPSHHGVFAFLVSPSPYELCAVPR
Sequence of Luciferin 4-monooxygenase (Photinus pyralis) (P08659 whole entry, looked up): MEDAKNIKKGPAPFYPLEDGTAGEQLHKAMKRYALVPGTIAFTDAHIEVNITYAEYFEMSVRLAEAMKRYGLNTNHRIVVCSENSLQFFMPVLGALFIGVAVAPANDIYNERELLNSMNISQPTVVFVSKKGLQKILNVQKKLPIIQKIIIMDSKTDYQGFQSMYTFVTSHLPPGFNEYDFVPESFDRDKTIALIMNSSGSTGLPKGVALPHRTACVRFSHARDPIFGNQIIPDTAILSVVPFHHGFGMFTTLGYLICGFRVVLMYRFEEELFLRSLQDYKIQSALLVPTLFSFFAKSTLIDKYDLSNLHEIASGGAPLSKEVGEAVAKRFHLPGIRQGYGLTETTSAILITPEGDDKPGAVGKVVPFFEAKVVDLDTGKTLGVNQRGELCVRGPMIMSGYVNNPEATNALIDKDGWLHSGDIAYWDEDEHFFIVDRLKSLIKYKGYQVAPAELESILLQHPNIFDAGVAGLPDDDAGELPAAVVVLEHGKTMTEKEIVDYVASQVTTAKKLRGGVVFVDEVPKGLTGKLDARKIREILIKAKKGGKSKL

In the case of `COC(=O)N1C2CC(=O)O[C@@H]3c4cc5c(cc4[C@]1(C)[C@@]3(Br)c1ccccc12)OCO5`, the Potency in [1] was 1900 nM (active).
On the same count and under the same terms, for `O=C1C=CC2(OCCCO2)C(Br)=C1CO` the value was “inactive”.
On the same count and under the same terms, as for `COc1ccc([C@]23Cc4cc(OC)c(OC)cc4[C@H](O2)c2c(c4ccccc4oc2=O)O3)cc1`, the entry is “inactive”; as for `C[C@H]1Cc2c(-c3ccccc3)nc3c(c2CO1)CN(C(=O)NCCc1c[nH]c2ccccc12)CC3`, “inactive”; as for `COC(=O)C1=C(C(=O)OC)[C@@H]2N(Cc3ccccc3)c3ccccc3[C@@]23C[C@@H](C(=O)OC)N(S(=O)(=O)c2ccc(OC)cc2)C3=N1`, 1900 nM (active).
On the same count and under the same terms, for `CCCCS(=O)(=O)N1C2=NC(C(=O)OC)=C(C(=O)OC)[C@@H]3N(Cc4ccccc4)c4ccccc4[C@]23C[C@H]1C(=O)OC` the value was 2390 nM (active); for `COCOc1ccc(OC)cc1C(=O)C=Cc1ccc(OC)c(Br)c1`, 1690 nM (active); for `COc1ccc(-c2nc(-c3ccccc3)c(Nc3ccc4ccccc4c3)o2)cc1`, 1690 nM (active).
On to `C[C@H]1Cc2c(COc3ccccc3)nc3c(c2CO1)CN(S(=O)(=O)c1ccc(Cl)c2nonc12)CC3`, for which the Potency entry in test [1] was “inactive”.
With `CC(=O)OCC(=O)[C@@]1(O)CCC2C3CCC4=CC(=O)CC[C@]4(C)C3=CC[C@@]21C` (some centres not stated), the Potency entry (in [2]; in [3]; in the test with CP215; in the test on CP256; in the test on CP260; with DIV14) was “inactive” in each case. For the same compound, the Potency result in the test with DIV17, in the test with GB4, with ICS and with W2 was “inactive” throughout.
For the compound `CCN(CC)CCCN1C=C2C(=O)C(C)(OC(=O)c3cccs3)C(=O)C=C2C=C1CCCC(=O)OC` (configuration not stated), in test [1], the Potency result is “inactive”.
Consider `CCCCCC(=O)c1cc(CC(C(=O)OC)C(=O)OC)cc2cc(OC)c(OC)cc12`, for which the Potency result in test [4] and in [5] was “inactive” throughout.
